Only some compounds are listed: those with a hit (about 3.5% of all), similar ones and a draw of the others.
GPR151 activ = activators of human GPR151, primary screen, cell-based, PathHunter beta-arrestin, luminescence; actives 1% (n = 650,000); PathHunter beta-arrestin GPR151 cells; AID 1508602, 2020; activation, % at 11.2 µM; G-protein coupled receptor 151 (Homo sapiens), Q8TDV0; in the data active = activation above about 4.9%
Target sequence (Q8TDV0 whole entry, looked up): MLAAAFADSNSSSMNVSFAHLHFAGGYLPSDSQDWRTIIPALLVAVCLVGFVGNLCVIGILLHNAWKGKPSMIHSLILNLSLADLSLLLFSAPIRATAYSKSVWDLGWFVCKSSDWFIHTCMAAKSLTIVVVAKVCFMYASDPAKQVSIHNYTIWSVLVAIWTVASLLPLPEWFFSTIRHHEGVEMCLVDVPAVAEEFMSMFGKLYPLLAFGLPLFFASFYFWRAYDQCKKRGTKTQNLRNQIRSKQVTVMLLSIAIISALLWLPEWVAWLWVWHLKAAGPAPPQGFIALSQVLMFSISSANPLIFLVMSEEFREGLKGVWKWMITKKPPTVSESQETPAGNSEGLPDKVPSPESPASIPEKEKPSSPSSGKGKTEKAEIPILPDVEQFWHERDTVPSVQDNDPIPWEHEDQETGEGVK
MITF inh = MITF inhibitors, primary screen, biochemical, AlphaScreen, human. inhibition, % at 2.6 µM. actives 0.91% (n = 650,000). Microphthalmia-associated transcription factor (Homo sapiens), O75030. AlphaScreen MITF homodimerization, bead proximity signal; in the data active = inhibition above about 50%
FBW7 act = FBW7 E3 ligase activators, primary screen, biochemical, AlphaScreen, human. AlphaScreen FBW7–phospho-cyclin E peptide binding, activator screen. normalized activity (activation), % at 26.1 µM. actives 0.13% (n = 650,000). AID 1259310, 2017; in the data active = normalized activity above about 1.9%;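 note: purified mutant Fbw7 with reduced substrate affinity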
TEAD-YAP inh = TEAD-YAP interaction inhibition, primary screen, TEAD-YAP interaction inhibitor project, luminescence, HEK-TIYL cells; TEAD-Gal4/YAP UAS-luciferase luminescence; inhibition, % at 9.12 µM; actives 1.4% (n = 640,000); in the data active = inhibition above about 32%
GPR151 confirm = GPR151 activators, triplicate retest, confirmation, cell-based, PathHunter beta-arrestin, luminescence | 6,700 tested, under 10 active | GPR151 PathHunter beta-arrestin cells, 90 min; % of EA-reagent control over plate median | shares compounds with GPR151 activ | AID 1508609, 2020 | activation, % at 11.2 µM;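 active = mean percent activation across replicates above the confirmation screen cutoff of 4.91%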
GPR119 ag = GPR119 activators in beta-arrestin cells, counter-screen for GPR151 activator project, cell-based, PathHunter beta-arrestin, luminescence, triplicate. AID 1508611, 2020. activation, % at 11.2 µM. shares compounds with GPR151 activ. 90 min; 0 = compound-well median, 100 = enzyme-acceptor control. actives 0.3% (n = 6,700);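 active = mean percent activation in the counterscreen above 29.09%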;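 note: counterscreen on off-target GPR119 to flag nonselective hits from the GPR151 activator screen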
Numbers stand for hits; 0 = inactive; - = no result given; ! = not active in a repeat.

SMILES | GPR151 activ | MITF inh | FBW7 act | TEAD-YAP inh | GPR151 confirm | GPR119 ag
N[C@H](C(=O)N1CCC(Nc2ccc3[nH]ncc3c2)CC1)c1ccccc1 | 0 | 0 | 0 | 0 | - | -
COc1ccc(-c2noc(CN(C(C)C)S(=O)(=O)c3ccc(F)cc3)n2)cc1 | 11 | 0 | 0 | 0 | 0 | 0
Nc1c(Cl)cc(Cl)cc1C(=O)OCC(=O)N1CCCC1 | 7.5 | 0 | 0 | 0 | 0 | 0
Cc1ccc(NC(=O)CSc2nc(=O)n(Cc3ccco3)c3c2CCC3)cc1F | 6.6 | 0 | 0 | 0 | 0 | 0
O=C(CCn1c(=O)sc2ccccc21)Nc1cccc2ccccc12 | 0 | 0 | 0 | 0 | - | -
c1cc(-n2cnc3c(Nc4ccc5c(c4)OCO5)nc(NCc4ccc5c(c4)OCO5)nc32)cs1 | 0 | 0 | 0 | 0 | - | -
CCN(CC)CCNC(=O)c1ccc(N2CCCC2=O)cc1 | 0 | 0 | 0 | 0 | - | -
Cc1ccc(-c2noc(CN(C(=O)CCN3C(=O)c4ccccc4C3=O)C(C)C)n2)cc1 | 5.1 | 0 | 0 | 0 | 0 | 0
COc1ccc(OC)c(NC(=O)COc2ccccc2C(C)(C)C)c1 | 0 | 0 | 0 | 0 | - | -
CCOc1ccc(C(=O)Nc2ccc(S(=O)(=O)NC(C)(C)C)cc2)cc1OCC | 5.9 | 0 | 0 | 0 | 0 | 0
COc1cc2nc(Nc3ccccc3)nc(Nc3ccc(N4CCOCC4)cc3)c2cc1OC | 8.2 | 0 | 0 | 0 | 0 | 0
COc1ccc(OC(C)C(=O)Nc2cc(C)ccc2C)cc1 (stereo not drawn) | 5.0 | 0 | 0 | 0 | 0 | 0
COc1ccc(/C=N/NC(=O)c2cc(-c3ccc(F)cc3)n[nH]2)cc1 | 0 | 0 | 0 | 0 | - | -
Clc1ccc(OCCN2CCOCC2)c(Br)c1 | 0 | 0 | 0 | 0 | - | -
CC(=O)c1ccc(OCCCCN2CCCC2)cc1 | 0 | 0 | 0 | 0 | - | -
COc1ccc(/C=C(\C#N)c2nnc(NC(C)=O)s2)cc1 | 0 | 0 | 0 | 0 | - | -
S=c1nc(Nc2cc(Cl)cc(Cl)c2)c2ccccc2[nH]1 | 0 | 0 | 0 | 0 | - | -
OCCCNc1ccc2ncc(-c3cccc4ccccc34)n2n1 | 0 | 0 | 0 | 0 | - | -
CCCNc1nc(-c2cccc(C(C)=O)c2)nc2c1ncn2C1CCCCC1 | 0 | 0 | 0 | 0 | - | -
c1ccc(CCNc2nccn3c(-c4ccoc4)cnc23)nc1 | 0 | 0 | 0 | 0 | - | -
O=c1c(Cl)c(O)cnn1Cc1ccccc1 | 0 | 0 | 0 | 0 | - | -
O=C(NCCN1CCOCC1)c1cccc(-n2ncc3cc(Nc4ccccc4Cl)ccc32)n1 | 4.9 | 0 | 0 | 0 | 0 | 0
Brc1cccc(CNCc2ccncc2)c1 | 13 | 0 | 0 | 0 | 0 | 0
O=C(CSCc1c(Cl)cccc1Cl)N1CCCCC1 | 6.1 | 0 | 0 | 0 | 0 | 0
O=C(CC1(c2ccccc2)CC(=O)N(Cc2cccnc2)C1=O)N1CC[C@@H]2CCCC[C@H]2C1 (stereo partly drawn) | 9.5 | 0 | 0 | 0 | 0 | 0
SMILES | GPR151 activ | MITF inh | FBW7 act | TEAD-YAP inh | GPR151 confirm | GPR119 ag
COc1ccc(CCNC(=O)c2cncc(Nc3ncccn3)c2)cc1 | 6.9 | 0 | 0 | 0 | 0 | 0
O=C(N/N=C\c1cc(Br)ccc1F)c1ccc(=O)[nH]n1 | 0 | 0 | 0 | 0 | - | -
Cc1cccc(-c2n[nH]c(=S)n2CC(=O)O)c1 | 7.2 | 0 | 0 | 0 | 0 | 0
Cc1n[nH]c(C)c1CCC(=O)N/N=C/C=C/c1ccccc1 | 6.5 | 0 | 0 | 0 | 0 | 0
CC(C)(C)c1ccc(NC(=O)N(Cc2ccsc2)Cc2ccccn2)cc1 | 0 | 0 | 0 | 0 | - | -
Cn1cccc1C(=O)OCC(=O)NC(=O)NCc1ccccc1 | 6.2 | 0 | 0 | 0 | 0 | 0
O=C(O)c1ccc2nc(-c3ccccc3)sc2c1 | 0 | 0 | 0 | 0 | - | -
Oc1ccc(Br)cc1C1CC(c2cccc(Br)c2)=NC(c2ccc(Cl)cc2Cl)N1 (stereo not drawn) | 0 | 0 | 0 | 0 | - | -
N#C/C(=C\c1ccc2c(c1)OCO2)C(=O)Nc1ccc(Cl)c([N+](=O)[O-])c1 | 6.0 | 0 | 0 | 0 | 0 | 0
O=C(c1cccnc1)N1CCN(Cc2ccc3ccccc3c2)CC1 | 0 | 0 | 0 | 0 | - | -
O=C(NCCN1CCCCCC1)c1ncoc1-c1ccc(Cl)cc1 | 5.9 | 0 | 0 | 0 | 0 | 0
COc1ccc(C(=O)Cc2ccc(OC)c(OC)c2)c(OC)c1 | 0 | 0 | 0 | 0 | - | -
COc1ccc(C(=O)Nc2ccc(C(=O)NCCc3ccccc3)cc2)cc1 | 5.2 | 0 | 0 | 0 | 0 | 0
Cc1ccc(C2NC(=S)NC(O)(C(F)(F)F)C2C(=O)c2ccccc2)o1 (stereo not drawn) | 0 | 0 | 0 | 0 | - | -
CC(=O)c1ccc(NC(=O)CSc2nnc(C34CC5CC(CC(C5)C3)C4)n2C)cc1 | 6.2 | 0 | 0 | 0 | 0 | 0
COc1ccc(OC)c(CN2CCN(S(=O)(=O)c3ccccc3[N+](=O)[O-])CC2)c1 | 0 | 0 | 0 | 0 | - | -
COc1cc(C2C(C#N)=C(N)Oc3n[nH]c(-c4cccc([N+](=O)[O-])c4)c32)cc(OC)c1O (stereo not drawn) | 6.0 | 0 | 0 | 0 | 0 | 0
CC1CCN(c2ncnc3c2cnn3-c2ccc(Cl)cc2)CC1 | 0 | 0 | 0 | 0 | - | -
Cc1nc2c(C(=O)N3CCN(c4cccc(Cl)c4)CC3)cnn2c(C)c1Cc1ccccc1Cl | 5.3 | 0 | 0 | 0 | 0 | 0
CCOC(=O)c1c(C)[nH]c(NC(=O)Nc2ccc(OCC)cc2)c1C | 6.0 | 0 | 0 | 0 | 0 | 0
COc1ccc(NC(=O)n2cc(C)cn2)cc1OC | 5.2 | 0 | 0 | 0 | 0 | 0
O=C(CSc1nc2ccccc2c(=O)n1NC(=O)c1ccccc1)c1ccc(Br)cc1 | 0 | 0 | 0 | 0 | - | -
NC(C(=O)N1CCN(c2ccc3cnccc3c2)CC1)c1ccc(-c2ccccc2)cc1 (stereo not drawn) | 7.5 | 0 | 0 | 0 | 0 | 0
O=C(Nc1ccc2c(c1)OCO2)c1cccc(Nc2ccc3ncccc3c2)n1 | 6.3 | 0 | 0 | 0 | 0 | 0
O=C1CCC(C(=O)NCc2nnc3n2CCN(Cc2ccccc2C(F)(F)F)CC3)N1 (stereo not drawn) | 9.8 | 0 | 0 | 0 | 0 | 0
COc1ccc(NS(=O)(=O)c2ccc(F)cc2)c(OC)c1 | 0 | 0 | 0 | 0 | - | -
COc1ccccc1N1CCN(c2ncnc3c2cnn3-c2cccc(C)c2)CC1 | 0 | 0 | 0 | 0 | - | -
C[C@@H](OCc1ccccc1)[C@@H]1NC(=O)[C@H]2CN(C(=O)c3cc(F)ccc3F)CCN2C1=O | 8.9 | 0 | 0 | 0 | 0 | 0
Cn1cccc1CN1CCN(C(=O)c2ccc(-c3ccccc3)cc2)CC1 | 0 | 0 | 0 | 0 | - | -
COc1ccc(Cl)cc1NC(=O)CN1CCN(C)CC1 | 0 | 0 | 0 | 0 | - | -
